Reference: paper PMC4336329 (PLoS ONE, 2015)
In all, about 310,000 compounds went through this assay and about 14,000 (4.5%) showed an effect of 50% or more. The effect is printed as a negative number. The entries come from a sample that favours strong results as a whole.

Target: human ether-à-go-go-related gene (hERG) potassium channel (human, UniProt Q12809)
Assay: primary screen, population patch clamp on CHO cells stably expressing hERG; higher = less effect of the substance
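Further: peak tail current of the secondary pulse compared with the same well before compound.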

Sequence of human ether-à-go-go-related gene (hERG) potassium channel (Q12809 whole entry, looked up): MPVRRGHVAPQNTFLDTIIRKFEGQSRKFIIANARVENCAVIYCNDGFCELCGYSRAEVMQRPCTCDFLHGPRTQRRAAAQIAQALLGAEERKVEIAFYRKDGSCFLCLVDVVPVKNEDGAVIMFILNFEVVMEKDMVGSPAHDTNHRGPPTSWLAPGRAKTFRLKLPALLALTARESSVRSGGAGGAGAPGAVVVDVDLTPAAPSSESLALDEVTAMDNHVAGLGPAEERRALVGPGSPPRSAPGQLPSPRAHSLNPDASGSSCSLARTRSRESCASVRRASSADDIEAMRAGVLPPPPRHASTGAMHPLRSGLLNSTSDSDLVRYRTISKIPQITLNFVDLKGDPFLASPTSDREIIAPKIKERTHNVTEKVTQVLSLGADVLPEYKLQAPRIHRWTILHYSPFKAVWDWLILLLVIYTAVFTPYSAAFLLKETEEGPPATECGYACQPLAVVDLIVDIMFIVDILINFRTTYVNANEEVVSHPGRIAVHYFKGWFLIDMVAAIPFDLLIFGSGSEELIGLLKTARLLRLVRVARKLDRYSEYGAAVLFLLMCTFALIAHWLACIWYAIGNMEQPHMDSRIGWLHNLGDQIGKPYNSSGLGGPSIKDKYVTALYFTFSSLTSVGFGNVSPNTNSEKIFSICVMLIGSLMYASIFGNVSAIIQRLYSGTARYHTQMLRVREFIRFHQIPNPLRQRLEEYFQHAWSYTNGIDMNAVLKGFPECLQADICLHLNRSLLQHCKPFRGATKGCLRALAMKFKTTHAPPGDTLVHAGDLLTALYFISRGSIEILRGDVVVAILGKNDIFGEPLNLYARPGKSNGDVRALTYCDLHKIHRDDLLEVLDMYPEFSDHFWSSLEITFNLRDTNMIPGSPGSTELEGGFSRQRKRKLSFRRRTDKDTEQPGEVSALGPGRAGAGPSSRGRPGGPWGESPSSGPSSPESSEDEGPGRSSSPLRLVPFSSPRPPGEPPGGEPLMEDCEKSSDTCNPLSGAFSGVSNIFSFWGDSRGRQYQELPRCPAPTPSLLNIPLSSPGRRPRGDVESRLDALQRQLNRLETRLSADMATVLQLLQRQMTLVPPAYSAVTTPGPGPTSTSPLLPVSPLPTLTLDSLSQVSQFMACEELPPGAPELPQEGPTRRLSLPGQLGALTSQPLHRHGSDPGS

Compound | hERG current change (%, negative = inhibition) at 10uM
COC(=O)NCC(c1cccnc1)N1CCN(c2ccccc2)CC1 (stereo not drawn) | -13.3%
Cc1cccn2c(=O)c3cc(C(=O)NC4CCCCC4)n(C)c3nc12 | 12.5%
O=C(O)c1cc2nc(-c3ccccc3)cc(-c3ccccc3)n2n1 | 6.39%
Cn1cnc(S(=O)(=O)N2CCN(c3ccccc3)CC2)c1 | 17.3%
O=c1c2cc([N+](=O)[O-])ccc2nc2n1CCCC2 | 4.82%
COc1ccc(C(=O)C2CCCN(Cc3ccc(C#CCCO)cc3)C2)cc1F (stereo not drawn) | -45.3%
Cc1cccc(NC(=O)C2C(c3ccccc3)C2(Cl)Cl)c1 (stereo not drawn) | -5.35%
CC(C)(C)c1cc(Cl)ccc1OCCOCCN1CCCC1.O=C(O)C(=O)O | -45.8%
Cc1ccc(S(=O)(=O)c2nc(NCCCn3ccnc3)sc2Cl)cc1 | -78.6%
Cc1ccc(NC(=O)C2CCCN(C(=O)c3ccc(Cl)cc3)C2)c(C)c1 (stereo not drawn) | -59%
N#CC1(CCCN2CCCCC2)c2ccccc2CCc2ccccc21.O=C(O)C(=O)O | -52.7%
CN(C)CCCN(C(=O)c1ccc(C(=O)c2ccccc2)cc1)c1nc2cc3c(cc2s1)OCO3.Cl | -56.3%
O=C(NCc1ccco1)c1csc(Nc2ccccc2Cl)n1 | -63.1%
Cc1cc(C(=O)Nc2c(C)nn(Cc3ccc(Cl)cc3)c2C)no1 | -15.4%
CCc1ccc(C(=O)COC(=O)c2ccco2)cc1 | 9.18%
CC(CCc1ccccc1)NC(=O)Cc1ccc(Br)cc1 (stereo not drawn) | 8.87%
COc1ccc(CCNC(=O)C2CCN(S(=O)(=O)c3c(C)noc3C)CC2)cc1OC | -16.9%
CN(CC1CCCN(CCc2ccc(Cl)cc2)C1)C(=O)CC(F)(F)F (stereo not drawn) | -60.5%
O=C1C(CSCc2ccccc2)NC(=S)N1c1ccccc1 (stereo not drawn) | 16%
COC(=O)C(C)Sc1nc2c(c(=O)[nH]c(=O)n2C)n1CCCc1ccccc1 (stereo not drawn) | -72.2%
CCCCNC(=O)[C@H]1C[C@H]1[C@@H](O)[C@H](CO)NC(=O)[C@H](COCc1ccccc1)NC(=O)OC(C)(C)C | 21.5%
COc1cc2c(cc1NC(=O)CSc1nnc(COc3ccc(Cl)cc3)n1C)oc1ccccc12 | 6.05%
O=c1oc2ccccc2cc1N1CCOCC1 | -7.08%
C/C(=N\NC(=O)Cc1ccc(Cl)c(Cl)c1)c1cccnc1 | -12.9%

Compound | hERG current change (%, negative = inhibition) at 10uM
O=C(O)C(=O)O.O=C(c1ccccc1)N1CCN(C2CCCCC2)CC1 | -31.9%
COc1ccc2c(c1)c(=O)cc(-c1ccccc1)n2C | 0.0751%
COc1cc(NC(=O)C2CCCO2)c(OC)cc1NC(=O)c1ccccc1 (stereo not drawn) | 8.17%
COc1cc(CCc2ccc3c(c2)OCO3)oc(=O)c1 | 4.95%
Cn1c(=O)c2c(nc(SCCN3CCCCC3)n2Cc2ccccc2)n(C)c1=O | -76%
O=C(CCOc1ccccc1)Nc1ccnn1C1CCN(CCc2ccccc2)CC1 | -65.1%
O=C(CC(Sc1n[nH]c(-c2ccccc2)n1)c1ccccc1)NCc1ccccc1 (stereo not drawn) | -16%
COCc1cc(=O)[nH]c(Nc2nc(C)c3cc(OC)ccc3n2)n1 | 7.05%
O=C(O)CCCC(=O)OCCCCc1cccs1 | -2.23%
O=C(CSc1nc(=O)n(CCN2CCOCC2)c2c1CCCC2)Nc1ccc([N+](=O)[O-])cc1 | -67.6%
CCc1cc2c(=O)[nH]c(Cc3ccc(OC)cc3)nc2s1 | 2.16%
O=C(COC(=O)c1cccc(S(=O)(=O)NCc2ccccc2)c1)NCC1CCCO1 (stereo not drawn) | 3.36%
Cc1cc(Cl)ccc1OCCCC(=O)N1CCCCC1 | -14.2%
O=C(CCC1CCCC1)N1CCC(N2CCCCCC2)CC1.O=C(O)C(=O)O | -29.9%
COCCn1c(=S)[nH]c2cc(OC)c(OC)cc2c1=O | 11%
CC1(C)O[C@H]2CC(=O)OC[C@]23[C@H]2CC[C@@]4(C)[C@H](c5ccoc5)OC(=O)[C@H]5O[C@]54[C@]2(C)[C@@H](O)C[C@@H]13 | 17.1%
Cc1ccc2sc(N(CCN(C)C)C(=O)/C=C/c3cccs3)nc2c1C.Cl | 11.8%
COc1cccc(C(c2nnnn2Cc2ccc(F)cc2)N2CCC(C(N)=O)CC2)c1OC (stereo not drawn) | -24.8%
COc1cnc(-c2ccccn2)nc1N(C)C | -1.39%
O=C(Nc1ccc(Br)c(C(F)(F)F)c1)c1ccccc1 | 27.3%
CCN(CC)S(=O)(=O)c1cccc(C(=O)Oc2cccnc2)c1 | -8.07%
O.[I-].c1ccc2[nH]c(-c3cc[nH+]c4ccccc34)nc2c1 | -12.6%
Cc1noc(C)c1COC(=O)COc1ccc(C#N)cc1 | 2.8%
Cn1c(CCN2CCCCC2)nc2cc(NC(=O)C3CCCCC3)ccc21 | -60.2%

Compound | hERG current change (%, negative = inhibition) at 10uM
CCCCn1cnc2c(c1=O)c1nc3ccccc3nc1n2Cc1ccc2c(c1)OCO2 | 24.1%
Cc1ccc(Cn2c(Sc3ncccn3)nc3c2c(=O)[nH]c(=O)n3C)cc1 | -5.24%
NS(=O)(=O)c1ccc(CCNC(=O)CNCCc2ccccc2)cc1 | 16.2%
CCN1CCN(c2oc(/C=C/c3ccccc3)nc2C#N)CC1 | -63.1%
CNC(=S)N/N=C/c1ccccc1OCC(=O)O | 18.4%
CC1(OC(=O)CCc2ccccc2)C(=O)C=C2C=C(c3ccc(C#N)cc3)N(CC3CC3)C=C2C1=O (stereo not drawn) | -44.6%
COC(=O)c1c(NC(=O)C2CCCO2)sc2c1CCC2 (stereo not drawn) | -3.4%
CCOP(=O)(OCC)C(Nc1ccc([N+](=O)[O-])cc1)c1ccc(Cl)cc1 (stereo not drawn) | -76%
C/C(CCc1oc2ccc(Cl)cc2c1-c1ccc(C)o1)=N\O | 22.9%
Cc1cccc(Nc2nnc(SCC(=O)NCc3cccs3)s2)c1 | 21.9%
O=C(Nc1cc(-c2nc3ccccc3s2)ccc1Cl)c1ccc2c(c1)OCO2 | 7.51%
CCOC(=O)c1c(NC(=O)c2ccccc2C(=O)O)sc2c1CCC2 | -1.15%
O=C(O)c1cc(C(F)(F)F)nc2ccccc12 | 3.92%
CCCC(=O)Nc1cccc(-c2cn3ccsc3n2)c1 | -47.5%
O=c1[nH]c(=O)n(Cc2ccc(F)cc2)c(O)c1C=NCC1CCCO1 (stereo not drawn) | -13%
CCN(CC)C(=O)COc1ccc(-c2nnc(N3CCCCC3)c3ccccc23)cc1 | -25.4%
CS(=O)(=O)Nc1ccc(C(=O)NCCc2ccccc2)cc1 | -69.6%
CCc1ccc(Nc2nc(N3CCOCC3)nc(N3CCOCC3)n2)cc1.Cl | 8.6%
CCC(=O)NC1CC2CCCC(C1)N2Cc1ccc(C)cc1 (stereo not drawn) | -37.4%
Cc1cccc(-n2c(N)c(C(=O)NCCN3CCOCC3)c3nc4ccccc4nc32)c1 | -57.1%
COc1ccc(C=O)cc1OS(=O)(=O)c1ccccc1[N+](=O)[O-] | -3.35%
COCCn1c(SCC(=O)Nc2ccccc2OC)nnc1-c1ccco1 | -13.6%
COCCCNC(=S)Nc1ccc2nc3n(c(=O)c2c1)CCCCC3 | 7.89%
Cc1ccc(NC(=O)Cc2ccc(Cl)c(Cl)c2)cc1S(=O)(=O)N(C)C | 7.88%

Compound | hERG current change (%, negative = inhibition) at 10uM
Cc1cc(C)cc(NC(=O)N2CCCC2C(=O)Nc2ccc(-n3cnnn3)cc2)c1 (stereo not drawn) | -54.1%
Cc1ccc(C)c(NC(=O)COC(=O)Cn2c(C)csc2=O)c1 | 6.84%
C=CCNC(=S)N1CCN(Cc2ccccc2)CC1.O=C(O)C(=O)O | 6.48%
CC1(C)CC(=O)C2=C(C1)Oc1ncn(CCCn3ccnc3)c(=N)c1C2c1ccccc1 (stereo not drawn) | -53.3%
Cc1cc(S(=O)(=O)NCC(C)C)ccc1OCC(=O)N1CCN(Cc2ccccc2)CC1 | -35.2%
S=C(NCCN1CCCCC1)Nc1ccc(Br)cc1 | -69.1%
Cn1c(=O)c2c(nc(CN3CCN(C(=O)c4ccco4)CC3)n2CCCc2ccccc2)n(C)c1=O | -68.5%
CCCN1C(=O)C(O)(CC(=O)c2ccc3c(c2)OCCO3)c2ccccc21 (stereo not drawn) | 7.24%
CCOC(=O)CCCCC(=O)c1[nH]c(=O)[nH]c1CN1CCOCC1 | 20%
Nc1cc(-c2ccccc2)nn1Cc1ccc(Cl)cc1 | -19%
CCCCN=Cc1c(C)[nH]n(-c2ccccc2)c1=S | -4.64%
O=C(COC(=O)CCC(=O)c1cccs1)Nc1cc(S(=O)(=O)N2CCOCC2)ccc1Cl | -53.5%
COc1ccc(C(=O)NCCc2nnc3ccc(SCC(=O)NCCc4ccc(OC)c(OC)c4)nn23)cc1 | 0.371%
CN(CC(=O)Nc1ccc(OC(F)(F)F)cc1)C(=O)C1CCC1 | -1.21%
O=C(Cc1ccccc1[N+](=O)[O-])Nc1ccc2c(c1)OCO2 | -40.1%
CN(C)S(=O)(=O)c1ccc(NC(=O)CN2CCc3ccccc32)cc1 | 11.8%
COc1ccc(N2CCN(C(=O)CCS(=O)(=O)c3cccc4nsnc34)CC2)cc1 | -23.9%
Cc1cc(C)cc(C(=O)N2CCC(CCC(=O)NC3CC3)CC2)c1 | -2.09%
CCOC(=O)C1CCCN(Cc2cn[nH]c2-c2ccc(F)cc2F)C1 (stereo not drawn) | -2.03%
C=CCn1c(SCc2ccc(C(=O)O)cc2)nc2sc(C)c(C)c2c1=O | -4.36%
CC1(C)CC(CC(=O)O)(c2ccc(F)cc2)CCO1 (stereo not drawn) | 3.33%
